Gal4-VP16 FLuc = Gal4-VP16 reporter inhibition counter-screen | Drosophila S2 Gal4-VP16 UAS-luciferase, luminescence, 20 h | Potency, µM (doses to about 53.6 µM), hits mostly inhibitors | AID 2546 | hit rate 3.5% among 310,000;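 further: Gal4-VP16 expression switched on by copper sulfate through the metallothionein promoter; nearly all actives have a fitted effect of over 50% in size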
DT40 TDP1 no CPT = qHTS for Inhibitors of human tyrosyl-DNA phosphodiesterase 1 (TDP1): qHTS in cells in absence of CPT. DT40 Tdp1-/- hTDP1 cells, no CPT, ATP luminescence, 48 h. Potency, µM (highest dose often 46.2 µM), most hits filed as inhibitors. hit rate 15% among 420,000; further: nearly all actives have a fitted effect of over 55% in size
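Growth kinetics read by CellTiter-Glo luminescence after ≥48 hr at 37 °C. Cells: DT40 Tdp1-/- stably carrying human TDP1, 400 per well, compound exposure in the absence of CPT (DMSO vehicle).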
DT40 TDP1 CPT = growth inhibition of DT40 Tdp1-/-;hTDP1 cells with camptothecin (screen for TDP1 inhibitors); hit rate 12% among 420,000; chicken DT40 Tdp1-/-;hTDP1 cells + 20 nM CPT, ATP luminescence, 48 h; AID 686979; Potency, µM (highest dose often 46.2 µM), most hits filed as inhibitors; further: nearly all actives have a fitted effect of over 55% in size
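Chicken DT40 Tdp1-/- cells stably complemented with human TDP1 were seeded at 400 cells/well in medium containing 20 nM camptothecin, exposed to pin-transferred compounds, and grown at 37 °C for at least 48 hr. Viability was read as ATP luminescence.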
RORgamma inh = inhibitors of mouse ROR gamma transcriptional activity; hit rate 5.4% among 310,000; Potency, µM (highest dose often 53.6 µM), hits mostly inhibitors; Drosophila S2 Gal4-RORgamma UAS-luciferase reporter, 20 h; AID 2551; further: nearly all actives have a fitted effect of over 60% in size
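In this cell-based reporter format, copper sulfate (700 uM final) drives Gal4–ROR gamma fusion expression from a metallothionein promoter in Drosophila Schneider cells; compounds preincubated 1 hr, reporter read after 20 hr at ambient temperature.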
TDP1 inh = blocks human tyrosyl-DNA phosphodiesterase 1. Q9NUW8. recombinant TDP1, AlphaScreen DNA substrate cleavage. Potency, µM (series often up to 130 µM), actives largely listed as inhibitors. hit rate 0.28% among 350,000; further: nearly all actives have a fitted effect of over 40% in size
Target sequence (Q9NUW8 whole entry, looked up): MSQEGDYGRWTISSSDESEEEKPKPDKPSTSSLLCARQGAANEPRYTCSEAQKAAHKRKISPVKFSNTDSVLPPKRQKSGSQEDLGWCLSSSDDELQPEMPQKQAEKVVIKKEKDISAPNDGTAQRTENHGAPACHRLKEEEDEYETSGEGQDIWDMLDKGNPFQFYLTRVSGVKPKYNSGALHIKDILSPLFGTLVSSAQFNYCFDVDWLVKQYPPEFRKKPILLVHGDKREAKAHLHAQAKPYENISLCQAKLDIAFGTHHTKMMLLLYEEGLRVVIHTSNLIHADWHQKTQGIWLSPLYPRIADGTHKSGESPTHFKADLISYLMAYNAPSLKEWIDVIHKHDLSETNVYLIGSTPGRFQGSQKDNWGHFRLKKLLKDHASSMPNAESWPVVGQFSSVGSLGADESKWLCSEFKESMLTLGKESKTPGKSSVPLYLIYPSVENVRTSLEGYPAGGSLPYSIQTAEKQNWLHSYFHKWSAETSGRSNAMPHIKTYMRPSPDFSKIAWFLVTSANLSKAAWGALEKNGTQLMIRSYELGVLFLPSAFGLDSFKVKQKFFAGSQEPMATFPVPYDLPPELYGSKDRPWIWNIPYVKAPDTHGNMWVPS
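Steps: enzyme plus compound, 15 min RT; add biotin/phosphotyrosine-FITC oligonucleotide (15 nM final), react 5 min; add donor/acceptor beads (10 ug/ml final), 10 min; read AlphaScreen. Tdp1 at 1 nM final.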
A number is an active result; [ ] = dose if it differs, or a comment. Only some compounds are listed: those with a hit (about 19% of all), similar ones and a draw of the others. The call rests on the fitted dose curve; in most records, active means well fitted curve in the direction sought with a large enough effect; inconclusive means small, poorly fitted or top-dose-only effect, or another doubt; inactive means no such curve, though single readings can be large; an effect the other way counts as inactive or inconclusive.

CCC(C)(C)n1nnnc1CN(Cc1ccc(Cl)cc1)Cc1ccco1 was read as Gal4-VP16 FLuc inconclusive, DT40 TDP1 no CPT inconclusive, DT40 TDP1 CPT inconclusive, RORgamma inh inactive and TDP1 inh inactive.
For Cc1ccc(C(=O)Nc2ccc(C(=O)OCc3cc(=O)n4ccsc4n3)cc2)cc1 the results were DT40 TDP1 no CPT inactive, DT40 TDP1 CPT inactive and TDP1 inh 22µM.
CCc1ccc(C(C)NC(=O)Cn2cnc3c(=O)n(C)c(=O)n(C)c32)cc1 (configuration not stated) was read as Gal4-VP16 FLuc inactive, DT40 TDP1 no CPT inconclusive, DT40 TDP1 CPT inactive, RORgamma inh inactive and TDP1 inh inactive.
Cc1nc(C)c(C(=O)C2=C(O)C(=O)N(CCN(C)C)C2c2ccco2)s1 (configuration not stated) was read as Gal4-VP16 FLuc inactive, DT40 TDP1 no CPT inactive, DT40 TDP1 CPT inactive and RORgamma inh inactive.
Screening O=c1oc2cc(O)ccc2c2oc3cc(O)ccc3c12 returned Gal4-VP16 FLuc inactive, DT40 TDP1 no CPT 23µM, DT40 TDP1 CPT inconclusive, RORgamma inh inactive and TDP1 inh inactive.
`CN(C)c1ccc(/C=N\NC(=O)c2cccc3cc[nH]c23)cc1` gave Gal4-VP16 FLuc inconclusive, DT40 TDP1 no CPT 6.5µM, DT40 TDP1 CPT inconclusive, RORgamma inh 7.9µM and TDP1 inh inactive.
Screening O=C(CN1CCN(C(=O)c2ccc(OCc3cn4ccccc4n3)cc2)CC1)Nc1cccc(F)c1 returned DT40 TDP1 no CPT 15µM, DT40 TDP1 CPT 23µM and TDP1 inh inactive.
For CN(C)CCCN1c2ccccc2Sc2ccc(C(F)(F)F)cc21 the results were Gal4-VP16 FLuc inactive, DT40 TDP1 no CPT 24µM, DT40 TDP1 CPT inconclusive, RORgamma inh inactive and TDP1 inh inactive.
`O=C(C[n+]1cc(-c2ccc(F)cc2)n2c1CCC2)Nc1nc(-c2ccc(F)cc2)cs1` gave Gal4-VP16 FLuc inactive, DT40 TDP1 no CPT inconclusive, DT40 TDP1 CPT inconclusive, RORgamma inh inactive and TDP1 inh inactive.
COc1ccc(OC(=O)c2cc(S(=O)(=O)N3CCCC3)ccc2Cl)cc1 was read as Gal4-VP16 FLuc inactive, DT40 TDP1 no CPT inactive, DT40 TDP1 CPT inactive, RORgamma inh inactive and TDP1 inh inactive.
For CN1CCCN(Cc2nc(-c3cccc(C(F)(F)F)c3)no2)CC1 the results were Gal4-VP16 FLuc inactive, DT40 TDP1 no CPT 16µM, DT40 TDP1 CPT inconclusive, RORgamma inh inactive and TDP1 inh inactive.
O=C(NCCC1CCCCN1S(=O)(=O)c1cccs1)C(=O)Nc1ccc(F)cc1 (configuration not stated) was read as DT40 TDP1 no CPT inconclusive, DT40 TDP1 CPT inconclusive and TDP1 inh inactive.
For Cc1ccc(C(=O)Nc2nc(-c3ccccc3)c(-c3ccccc3)o2)cc1 the results were Gal4-VP16 FLuc 5.6µM, DT40 TDP1 no CPT 18µM, DT40 TDP1 CPT 21µM, RORgamma inh 5µM and TDP1 inh inactive.
For Cc1ccc[n+](C(C)C(=O)Nc2ccc([N+](=O)[O-])cc2C)c1 (configuration not stated) the results were Gal4-VP16 FLuc inactive, DT40 TDP1 no CPT inactive, DT40 TDP1 CPT inactive, RORgamma inh inactive and TDP1 inh inactive.
`N/C(=N\OC(=O)c1cccc(C(F)(F)F)c1)c1cnccn1` gave Gal4-VP16 FLuc inactive, DT40 TDP1 no CPT inactive, DT40 TDP1 CPT inactive, RORgamma inh inactive and TDP1 inh inactive.
CCC1CN(C(=O)N2CCC(C(=O)NCCOC)CC2)c2ccccc2O1 (configuration not stated) was read as DT40 TDP1 no CPT inactive, DT40 TDP1 CPT inactive and TDP1 inh inactive.
Screening C=CCC[C@@H](Cc1ccc(F)cc1)C(=O)OC[C@@H](NC(=O)[C@@H](CC=C)CC(=O)N[C@H](CO)Cc1ccccc1)C(C)(C)C returned DT40 TDP1 no CPT 16.4µM, DT40 TDP1 CPT 23.1µM and TDP1 inh inactive.
`O=C(C1CC(=O)N(c2ccc(F)cc2)C1)N1CCCCCC1` (configuration not stated) gave Gal4-VP16 FLuc inactive, DT40 TDP1 no CPT inactive, DT40 TDP1 CPT inactive, RORgamma inh inactive and TDP1 inh inactive.
For CCOC(=O)c1[nH]c(C)c(C(=O)OCC)c1C the results were Gal4-VP16 FLuc inactive, DT40 TDP1 no CPT inactive, DT40 TDP1 CPT inactive, RORgamma inh inactive and TDP1 inh inactive.
`CSc1nc(O)c(C(c2ccc(F)cc2)c2c(O)nc(SC)[nH]c2=O)c(=O)[nH]1` gave DT40 TDP1 no CPT inactive and DT40 TDP1 CPT inactive.
Cc1cccc(N(C)C(CNS(=O)(=O)c2ccccc2)c2ccccc2)c1 (configuration not stated) was read as DT40 TDP1 no CPT inconclusive, DT40 TDP1 CPT 16.4µM and TDP1 inh inactive.
CCOC(=O)Cn1c(S(=O)(=O)Cc2cccc(F)c2)nc(-c2ccccc2)c1-c1ccccc1 was read as Gal4-VP16 FLuc inactive, DT40 TDP1 no CPT 10.3µM, DT40 TDP1 CPT 8.2µM, RORgamma inh inactive and TDP1 inh inactive.
COc1ccccc1NC(=O)c1ccccc1NC(=O)c1ccccc1C(=O)O was read as Gal4-VP16 FLuc inactive, DT40 TDP1 no CPT inactive, DT40 TDP1 CPT inactive and RORgamma inh inactive[1.91 µM].
Screening CCCN(CCC)C(=O)C1CCCN(S(=O)(=O)c2cc(Br)cc3c2N(C(=O)CC)CC3)C1 (configuration not stated) returned DT40 TDP1 no CPT 20.6µM, DT40 TDP1 CPT inconclusive and TDP1 inh inactive.
Screening COc1ccc(-c2oc3ncnc(NCCN4CCOCC4)c3c2-c2ccc(OC)cc2)cc1 returned Gal4-VP16 FLuc inactive, DT40 TDP1 no CPT 15µM, DT40 TDP1 CPT inconclusive, RORgamma inh inactive and TDP1 inh inactive.
For Cc1ccccc1-n1c2nc(=O)[nH]c(=O)c-2cc2c(Cl)cccc21 the results were DT40 TDP1 no CPT 0.52µM, DT40 TDP1 CPT 0.82µM and TDP1 inh inactive[12.3 µM].
Screening Cc1ccc(C)c(N2CCN(C(=O)c3c4c(nc5ccccc35)C(=O)N(C3CCCCC3)C4)CC2)c1 returned DT40 TDP1 no CPT 18µM, DT40 TDP1 CPT 16µM and TDP1 inh inactive.
O=C(CCn1c(=S)[nH]c2ccccc2c1=O)NCCc1ccc(Cl)cc1 was read as Gal4-VP16 FLuc inactive, DT40 TDP1 no CPT inconclusive, DT40 TDP1 CPT inactive, RORgamma inh inactive and TDP1 inh inactive.
`Cn1nc(CC(=O)NCc2cccc3ccccc23)c2ccccc2c1=O` gave Gal4-VP16 FLuc inactive, DT40 TDP1 no CPT 9.2µM, DT40 TDP1 CPT 7.3µM, RORgamma inh inactive and TDP1 inh inactive.
`Cc1nnc(SCC(=O)Nc2nc(C(C)(C)C)cs2)s1` gave Gal4-VP16 FLuc inactive, DT40 TDP1 no CPT inconclusive, DT40 TDP1 CPT inconclusive, RORgamma inh inactive and TDP1 inh inactive.
For CCCCn1c(N)c(N(CC(C)C)C(=O)Cn2c(=O)oc3ccccc32)c(=O)[nH]c1=O the results were DT40 TDP1 no CPT inactive, DT40 TDP1 CPT inactive and TDP1 inh inactive.
Screening CCC(=O)Nc1ccc(NC(=O)CSc2nnc(-c3ccco3)n2C)cc1 returned Gal4-VP16 FLuc inactive, DT40 TDP1 no CPT inactive, DT40 TDP1 CPT inactive, RORgamma inh inactive and TDP1 inh inactive.
Screening CN(c1cccc(NC(=O)c2ccc(Cl)c(S(=O)(=O)N3CCOCC3)c2)c1)S(C)(=O)=O returned Gal4-VP16 FLuc inactive, DT40 TDP1 no CPT 12µM, DT40 TDP1 CPT inconclusive, RORgamma inh inactive and TDP1 inh inactive.
Screening O=C(NCCO)/C(=C\c1ccc2c(c1)OCO2)NC(=O)c1ccc(Br)cc1 returned Gal4-VP16 FLuc inactive, DT40 TDP1 no CPT inactive, DT40 TDP1 CPT inactive, RORgamma inh inactive and TDP1 inh inactive.
